Screening data: PubChem, National Center for Advancing Translational Sciences (NCATS)
Rows were chosen to be rich in hits. Some 3% of all compounds tested hit in one or more screens of this group.
TbPYK inhibitor – qHTS of Trypanosoma Brucei Inhibitors | TbPYK enzyme, Kinase-Glo Plus ATP luminescence, 45 min | AID 624173, 2012 | actives 0.12% (n = 410,000) | Potency, µM (doses to about 76.8 µM), for the others: top-dose activity, negative = inhibition, usual class: inhibitors | pyruvate kinase (Trypanosoma brucei), Q57TT1; also: nearly all actives have a fitted effect of over 50% in size
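Activity of T. brucei pyruvate kinase was followed by Kinase-Glo Plus luminescence after the enzyme reacted 45 min at room temperature with 130 uM ADP (final) and substrate. Test compounds were added before ADP at multiple concentrations.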
Sm TGR block – qHTS Assay for the Inhibitors of Schistosoma Mansoni Peroxiredoxins. Schistosoma mansoni thioredoxin glutathione reductase (TGR), Q962Y6. purified TGR, DTNB reduction, TNB absorbance 405 nm. Potency, µM (series often up to 114 µM), without a hit: at the top dose activity change, negative = inhibition, hits mostly inhibitors. actives 3% (n = 360,000). AID 485364, 2010; also: nearly all actives have a fitted effect of over 60% in size
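Kinetic colorimetric format: TGR-catalysed, NADPH-driven DTNB reduction monitored via TNB absorbance. Enzyme dispensed at 20 nM; compound exposure 15 min at room temperature before reaction start.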
LmPK inh – qHTS Assay for Inhibitors of Leishmania Mexicana Pyruvate Kinase (LmPK). actives 0.37% (n = 290,000). Potency, µM (series often up to 57.5 µM), without a hit: at the top dose activity change, negative = inhibition, hits mostly inhibitors. Q27686. purified LmPK, Kinase-Glo ATP luminescence, 1 h
Target sequence (Q27686 whole entry, looked up): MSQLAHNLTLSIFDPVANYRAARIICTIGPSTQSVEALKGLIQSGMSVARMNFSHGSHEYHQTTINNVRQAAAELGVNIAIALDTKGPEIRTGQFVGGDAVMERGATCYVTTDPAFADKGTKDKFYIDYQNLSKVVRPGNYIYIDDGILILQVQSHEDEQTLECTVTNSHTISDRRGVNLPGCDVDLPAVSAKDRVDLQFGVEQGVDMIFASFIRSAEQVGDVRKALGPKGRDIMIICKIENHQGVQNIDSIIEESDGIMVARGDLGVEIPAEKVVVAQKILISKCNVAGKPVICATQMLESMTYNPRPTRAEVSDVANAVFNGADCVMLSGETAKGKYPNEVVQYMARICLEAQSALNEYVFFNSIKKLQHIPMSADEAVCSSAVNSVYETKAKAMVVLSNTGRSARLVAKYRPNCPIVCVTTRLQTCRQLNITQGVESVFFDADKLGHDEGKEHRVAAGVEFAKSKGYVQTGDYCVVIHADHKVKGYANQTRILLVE
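Purified LmPK (0.1 nM) with 0.5 mM PEP and 0.1 mM ADP in imidazole buffer pH 7.2 with MgCl2/KCl, 1 h at room temperature. ATP formed was read by luciferase luminescence and normalized to no-enzyme and uninhibited controls.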
RE007 growth inh – qHTS Assay for Inhibitors of the HIV-1 protein Vpr | Potency, µM (titrated, usually from 92.2 µM), inactives show at the highest dose activity change, negative = less growth, hits mostly inhibitors | AID 651644, 2012 | S. pombe RE007 Vpr strain, BacTiter-Glo ATP luminescence, 24 h | actives 0.21% (n = 360,000); active = well fitted falling curve with a large enough effect; inconclusive = small, poorly fitted or top-dose-only effect; inactive = no such curve, though single readings can be large or run the other way; also: nearly all actives have a fitted effect of over 50% in size
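Fission yeast RE007 carrying one integrated HIV-1 vpr copy, seeded at OD 0.01 in PMG+AL medium with 23 nL pinned compound. Grown 24 h at 30 degrees; viability read by BacTiter-Glo luminescence after 5 min.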
Starred values were filed as active, the others as inactive; ? = inconclusive; . = no result given; [ ] = another dose, or the depositor's remark. Unless noted, calls follow the shape of the dose curve; as a rule, active = well fitted curve in the direction sought with a large enough effect; inconclusive = small, poorly fitted or top-dose-only effect, or another doubt; inactive = no such curve, though single readings can be large; an effect the other way counts as inactive or inconclusive. % is scaled to controls: 0 for no effect and ±100 for the full control effect; potency is read from the fitted curve at half-maximal effect.

SMILES | TbPYK inhibitor | Sm TGR block | LmPK inh | RE007 growth inh
C=CC[N+]1([C@H]2C[C@H]3[C@@H]4CC[C@H]5C[C@H](OC(C)=O)[C@@H](N6CCCCC6)C[C@]5(C)[C@H]4CC[C@]3(C)[C@H]2OC(=O)CC)CCCCC1 | -7.5% | . | . | .
CN(C)CCN(C(=O)CCS(=O)(=O)c1ccccc1)c1nc2cc3c(cc2s1)OCO3 | 1.4% | ? | -7.6% | -3.7%
O=C(/C=C\c1ccco1)Nc1cc([N+](=O)[O-])ccc1F | 7.8% | ? | -0.1% | -5.4%
CC(C)N(C(=O)Cn1cc(S(=O)(=O)Cc2ccc(Br)cc2)c2ccccc21)C(C)C | 0.0% | 2.3% | . | .
OC[C@@H]1CN(Cc2ccco2)C[C@H](n2cnc3c(N4CCN(c5ccccc5)CC4)ncnc32)O1 | -6.1% | . | . | -10.1%
Cc1ccccc1CN1CCc2nc(Nc3ccc4c(c3)OCCO4)ncc2C1 | 3.8% | 9.2% | . | .
Cc1cccc(NC(=O)CN2C(=O)N/C(=C/c3ccc(C)o3)C2=O)c1 | ? | 50.1µM* | 10.6% | -13.5%
Cc1ccc(S(=O)(=O)Cc2ccc(C(=O)N3CCN(Cc4ccccc4)CC3)o2)cc1 | . | 35.5µM* | 2.5% | .
Cn1c(OCc2ccco2)nc2c1c(=O)n(Cc1ccc(Cl)c(Cl)c1)c(=O)n2C | -7.2% | 22.4µM* | 5.6% | -8.2%
O=C(CCN1CCOCC1)c1ccc(Cl)cc1 | 0.0% | 0.0% | -8.6% | 39.8µM*
O=C(O)CN1C(=O)/C(=C\c2ccc(OC(=O)c3ccco3)cc2)SC1=S | 3.7% | -34.5% | -2.8% | -1.5%
COc1cccc(CNC(=O)C(=O)NCC(c2ccco2)S(=O)(=O)c2cccs2)c1 (stereo not drawn) | -2.4% | 3.98µM* | . | .
COc1ccc2c(c1)c(C(O)CN1CCC(Cc3ccccc3)CC1)c(C)n2C (stereo not drawn) | -8.0% | -0.4% | 1.5% | 4.4%
Cc1snc(SCC(=O)c2ccc([N+](=O)[O-])cc2)c1C#N | 35.5µM* | -17.2% | -1.8% | ?
CC(C)(C)C#CC(CCc1ccccc1)OS(N)(=O)=O (stereo not drawn) | . | 28.2µM* | 9.7% | .
COc1ccc(C(Sc2ccccc2)c2ccccc2)cc1OC (stereo not drawn) | -0.1% | -15.0% | . | -7.9%
Cc1cccc(C(=O)Nc2cccc(NC(=O)c3ccccc3)c2)c1 | 0.2% | -5.0% | 1.3% | 1.6%
COc1ccc(Cl)cc1N1C(=O)c2cccnc2C1=O | 0.0% | 0.8% | 4.1% | 8.1%
O=C(CSc1nnc(SCc2ccc(Cl)cc2)s1)N/N=C/c1ccc(C(=O)O)cc1 | -0.9% | -11.0% | -0.2% | ?
CC(=O)c1ccc(NC(=S)N2C(C)CCCC2C)cc1 (stereo not drawn) | . | 35.5µM* | -0.3% | .
Oc1ccc(NCc2cccc(OCc3ccc(F)cc3)c2)cc1 | ? | 28.2µM* | -1.6% | -24.6%
CC1=C(C(=O)Nc2ccccc2)C(c2ccco2)n2ncnc2N1 (stereo not drawn) | -5.4% | -3.4% | 0.2% | 1.3%
COc1ccc(OC)c(NC(=O)Cn2c(=O)n(-c3cccc(C)c3)c(=O)c3c2c2cc(C)ccc2n3C)c1 | 0.0% | -0.8% | . | .
CCNc1oc(-c2ccccc2F)nc1S(=O)(=O)c1ccccc1 | -10.4% | 39.8µM* | -0.2% | -7.2%
COc1ccc(C)cc1Cn1c(S(C)(=O)=O)nc2ccccc21 | -5.7% | 39.8µM* | 2.3% | 14.4%
SMILES | TbPYK inhibitor | Sm TGR block | LmPK inh | RE007 growth inh
CCOc1cc(/C=C2\N=C(C)OC2=O)cc(Br)c1OCC(=O)OC | -7.8% | 25.1µM* | -0.6% | -2.0%
CCOc1ccc(C(C)=O)cc1COC(=O)C(C)N=C1NS(=O)(=O)c2ccccc21 (stereo not drawn) | 0.0% | 20µM* | 2.1% | 1.2%
N#Cc1ccccc1NC(=S)NC(=O)c1cccs1 | -11.9% | 3.55µM* | -4.9% | -21.3%
O=C1NCCCC2c3c(cc(Br)c(O)c3Br)OC12N1CCCCC1 (stereo not drawn) | 0.7% | 22.4µM* | -2.2% | -16.3%
O=C(Nc1ccccc1N1CCCC1)c1ccco1 | -6.8% | ? | 5.9% | -2.8%
CCN1C(=O)[C@H]2[C@@H](c3ccc(-c4ccc5c(c4)OCO5)c(OC)c3)N[C@@](Cc3ccccc3)(C(=O)OC)[C@H]2C1=O | 0.7% | -23.5% | . | -16.1%
COc1cc(/C=N/NP(=S)(c2ccccc2)c2ccccc2)ccc1O | -9.0% | -9.2% | 0.2% | 13.6%
O=C(NC1=C(Nc2ccc(Cl)cc2)C(=O)c2ccccc2C1=O)c1ccccc1 | ? | 6.31µM* | ? | ?
Cc1[nH]c2ccccc2c(=O)c1C(=O)/C=C/c1ccccc1 | 0.5% | 31.6µM* | -1.1% | -10.5%
CCn1c2ccccc2c2cc(NC(=O)c3ccc(Br)o3)ccc21 | -15.2% | 11.2µM* | -24.8% | -25.9%
CCOC(=O)C1CCN(C(c2cccnc2)c2c(NC(=O)c3ccco3)sc(C)c2C)CC1 (stereo not drawn) | -6.2% | 7.94µM* | 9.8% | 8.8%
